# Measured values taken from the supplement of paper PMC8728848.
# Many of the other results were omitted from the sample, so the strongest signals are more common in it than they were.
# Tests used:
# Experiment in all cases: glycan array binding signal (z-score within array); higher = stronger binding
# Settings in all cases: glycan notation: IUPAC condensed, linker removed
# [1] = target: Fuc(a1-2)Gal(b1-3)GalNAc(a1-3)[Fuc(a1-2)]Gal(b1-4)GlcNAc
# Procedure, shortened: (§1)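 Glycan array data came from 3228 arrays in the Consortium for Functional Glycomics database, and only arrays with an available protein sequence were kept. Glycan names were put into IUPAC-condensed notation, and columns mapping to the same glycan were averaged. The binding signal is a within-array Z-score, averaged across arrays of one protein sequence run at different concentrations or buffers and across linkers. A negative Z-score can be read as non-binding.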
# [2] = target: Fuc(a1-2)Gal(b1-3)[Fuc(a1-4)]GlcNAc(b1-2)Man(a1-3)[Fuc(a1-2)Gal(b1-3)[Fuc(a1-4)]GlcNAc(b1-2)Man(a1-3)]Man(b1-4)GlcNAc(b1-4)GlcNAc
# Procedure, shortened: as §1
# [3] = target: Fuc(a1-2)Gal(b1-4)GlcNAc(b1-2)[Fuc(a1-2)Gal(b1-4)GlcNAc(b1-4)]Man(a1-3)[Fuc(a1-2)Gal(b1-4)GlcNAc(b1-2)Man(a1-6)]Man(b1-4)GlcNAc(b1-4)GlcNAc
# Procedure, shortened: as §1
# [4] = target: Fuc(a1-2)Gal(b1-4)GlcNAc(b1-6)GalNAc
# Procedure, shortened: as §1
# [5] = target: Fuc(a1-2)Gal(b1-4)[Fuc(a1-3)]GlcNAc(b1-2)Man(a1-3)[Fuc(a1-2)Gal(b1-4)[Fuc(a1-3)]GlcNAc(b1-2)Man(a1-6)]Man(b1-4)GlcNAc(b1-4)[Fuc(a1-6)]GlcNAc
# Procedure, shortened: as §1
# [6] = target: Fuc(a1-2)Gal(b1-4)[Fuc(a1-3)]GlcNAc(b1-3)GalNAc
# Procedure, shortened: as §1
# [7] = target: Fuc(a1-2)Gal3S(b1-4)GlcNAc
# Procedure, shortened: as §1
# Fuc(a1-2)[Gal(a1-3)]Gal = target: Fuc(a1-2)[Gal(a1-3)]Gal
# Procedure, shortened: as §1
# [8] = target: Fuc(a1-2)[Gal(a1-3)]Gal(b1-3)GlcNAc(b1-2)Man(a1-3)[Fuc(a1-2)[Gal(a1-3)]Gal(b1-3)GlcNAc(b1-2)Man(a1-6)]Man(b1-4)GlcNAc(b1-4)[Fuc(a1-6)]GlcNAc
# Procedure, shortened: as §1
# [9] = target: Fuc(a1-2)[Gal(a1-3)]Gal(b1-4)GlcNAc(b1-2)Man(a1-3)[Fuc(a1-2)[Gal(a1-3)]Gal(b1-4)GlcNAc(b1-2)Man(a1-6)]Man(b1-4)GlcNAc(b1-4)GlcNAc
# Procedure, shortened: as §1
# [10] = target: Fuc(a1-2)[GalNAc(a1-3)]Gal(b1-3)GlcNAc(b1-2)Man(a1-3)[Fuc(a1-2)[GalNAc(a1-3)]Gal(b1-3)GlcNAc(b1-2)Man(a1-6)]Man(b1-4)GlcNAc(b1-4)[Fuc(a1-6)]GlcNAc
# Procedure, shortened: as §1
# [11] = target: Fuc(a1-2)[GalNAc(a1-4)]Gal(b1-4)GlcNAc
# Procedure, shortened: as §1
# Fuc(a1-3)GlcNAc = target: Fuc(a1-3)GlcNAc
# Procedure, shortened: as §1
# [12] = target: Fuc(a1-3)[Gal(b1-4)]GlcNAc(b1-6)GalNAc
# Procedure, shortened: as §1
# [13] = target: Fuc(a1-3)[Gal(b1-4)]GlcNAc6S
# Procedure, shortened: as §1
# [14] = target: Fuc(a1-3)[GalNAc(b1-4)]GlcNAc6S
# Procedure, shortened: as §1
# Gal(a1-3)Gal(b1-4)Glc = target: Gal(a1-3)Gal(b1-4)Glc
# Procedure, shortened: as §1
# [15] = target: Gal(a1-3)[Gal(a1-4)]Gal(b1-4)GlcNAc
# Procedure, shortened: as §1
# Gal(b1-3)GlcNAc(b1-2)Man = target: Gal(b1-3)GlcNAc(b1-2)Man
# Procedure, shortened: as §1
# [16] = target: Gal(b1-3)GlcNAc(b1-3)Gal(b1-4)Glc
# Procedure, shortened: as §1
# Gal(b1-4)Glc = target: Gal(b1-4)Glc
# Procedure, shortened: as §1
# [17] = target: Gal(b1-4)GlcNAc(b1-3)Gal(b1-4)GlcNAc(b1-2)Man(a1-3)[Gal(b1-4)GlcNAc(b1-3)Gal(b1-4)GlcNAc(b1-2)Man(a1-6)]Man(b1-4)GlcNAc(b1-4)GlcNAc
# Procedure, shortened: as §1
# [18] = target: Gal(b1-4)GlcNAc(b1-3)Gal(b1-4)GlcNAc(b1-3)Gal(b1-4)GlcNAc(b1-2)Man(a1-3)[Gal(b1-4)GlcNAc(b1-3)Gal(b1-4)GlcNAc(b1-3)Gal(b1-4)GlcNAc(b1-2)Man(a1-6)]Man(b1-4)GlcNAc(b1-4)GlcNAc
# Procedure, shortened: as §1
# Gal3S(b1-4)Glc = target: Gal3S(b1-4)Glc
# Procedure, shortened: as §1
# Gal3S4S(b1-4)GlcNAc = target: Gal3S4S(b1-4)GlcNAc
# Procedure, shortened: as §1
# GalNAc6S(b1-4)GlcNAc = target: GalNAc6S(b1-4)GlcNAc
# Procedure, shortened: as §1
binder,measurement,setting,value
PX14375A-pdi-503-28-503 (Parabacteroides distasonis) (protein) PLGSPEAGDISEERQAFLRLTAVYSVMKDFRYTWSMQCFGDVLSNDATYSGSSNDAQTFTLLENYQYQADHTEILNKYRYSYQCINKANLFIRDMEMADDALFSKYDKEQMIGEAKFIRAYTYFELVKTFGGVPCYTGVLDLDHERLGRASVEEIYSVIEQDLNDAVSVLPKKSEVANYESSYAGRITKGAAIAMQTRIYLYEKKYDEVKKAFEKFQNECGGEYSLVAPEDYTWQFSLDGEHCSSSILEVNMYNSSTQSSYNVNNGNRHVLMSMPRNMTIGFGCAQPTQALADAYDAEGDVIRKKTTLLSTEEAIEIETAAKGDVAPVTDDRTGWYNRKLYLAPGQREENRGNNQPTNLRLIRLAEVYLNYAEACYFSGDIANAQKYLNEVRSHVNLAPKNHTGSQLFEDIMNERHLEFGMEGFRFFDVVRVGWGEKVFNGTKKAEFGAKTPFSAGAEVLPIPQTEIDISDGLITN,glycan array binding signal (z-score),[1],-1
same,glycan array binding signal (z-score),[2],0.809
same,glycan array binding signal (z-score),[3],1.43
same,glycan array binding signal (z-score),[4],0.828
same,glycan array binding signal (z-score),[5],-0.25
same,glycan array binding signal (z-score),[6],-0.279
same,glycan array binding signal (z-score),[7],0.279
same,glycan array binding signal (z-score),Fuc(a1-2)[Gal(a1-3)]Gal,0.139
same,glycan array binding signal (z-score),[8],1.43
same,glycan array binding signal (z-score),[9],-0.223
same,glycan array binding signal (z-score),[10],-0.166
same,glycan array binding signal (z-score),[11],-0.304
same,glycan array binding signal (z-score),Fuc(a1-3)GlcNAc,-0.753
same,glycan array binding signal (z-score),[12],-0.205
same,glycan array binding signal (z-score),[13],0.08
same,glycan array binding signal (z-score),[14],0.949
same,glycan array binding signal (z-score),Gal(a1-3)Gal(b1-4)Glc,-0.124
same,glycan array binding signal (z-score),[15],2.05
same,glycan array binding signal (z-score),Gal(b1-3)GlcNAc(b1-2)Man,-0.555
same,glycan array binding signal (z-score),[16],10.3
same,glycan array binding signal (z-score),Gal(b1-4)Glc,-0.065
same,glycan array binding signal (z-score),[17],5.38
same,glycan array binding signal (z-score),[18],2.49
same,glycan array binding signal (z-score),Gal3S(b1-4)Glc,-0.196
same,glycan array binding signal (z-score),Gal3S4S(b1-4)GlcNAc,-0.718
same,glycan array binding signal (z-score),GalNAc6S(b1-4)GlcNAc,-0.507
